# Assay results as given in a collection of fitness landscapes (doi:10.1126/science.1257360).
# Whole data set: some 140,000 sequences, median “enrichment ratio after two sorts for PhoP signalling” near 0, cut for the highest 2% near 11. The full list was thinned out, with the highest values kept by preference.
# B1: PhoQ; a variant is named by its letters at X, in order, P23837 (parent)
# chain: MKKLLRLFFPLSLRVRFLLATAAVVLVLSLAYGMVALIGYSVSFDKTTFRLLRGESNLFYTLAKWENNKLHVELPENIDKQSPTMTLIYDENGQLLWAQRDVPWLMKMIQPDWLKSNGFHEIEADVNDTSLLLSGDHSIQQQLQEVREDDDDAEMTHSVAVNVYPATSRMPKLTIVVVDTIPVELKSSYMVWSWFIYVLSANLLLVIPLLWVAAWWSLRPIEALAKEVRELEEHNRELLNPATTRELTSLVRNLNRLLKSERERYDKYRTTLTDLTHSLKTPLXXLQXXLRSLRSEKMSVSDAEPVMLEQISRISQQIGYYLHRASMRGGTLLSRELHPVAPLLDNLTSALNKVYQRKGVNISLDISPEISFVGEQNDFVEVMGNVLDNACKYCLEFVEISARQTDEHLYIVVEDDGPGIPLSKREVIFDRGQRVDTLRPGQGVGLAVAREITEQYEGKIVAGESMLGGARMEVIFGRQHSAPKDE
# Variants of: B1
# Assay: enrichment ratio after two sorts for PhoP signalling (ratio (wild type AVST 3.29)); higher = more functional
# Settings: with PhoP (E. coli)
row,Variant,enrichment ratio
1,EYAS,≤ 0.25
2,LGCH,≤ 0.25
3,TLYV,0.293
4,LEIN,≤ 0.25
5,EYMV,≤ 0.25
6,RHQP,≤ 0.25
7,GNME,≤ 0.25
8,GICE,6.08
9,GIME,13.3
10,DICD,≤ 0.25
11,EHLY,≤ 0.25
12,FVVK,≤ 0.25
13,ASSF,11.3
14,VRSM,≤ 0.25
15,ASGR,≤ 0.25
16,ASSM,19.3
17,ASQM,2.47
18,KSSF,≤ 0.25
19,VGAL,0.829
20,GWCN,≤ 0.25
21,NMML,≤ 0.25
22,SMML,14.5
23,SYML,0.252
24,KYML,≤ 0.25
25,TIML,2.74
26,SGEL,≤ 0.25

row,Variant,enrichment ratio
1,SNML,15.9
2,HEML,≤ 0.25
3,STML,13.4
4,SWML,≤ 0.25
5,SGML,17.4
6,AVQL,≤ 0.25
7,YNMI,0.268
8,IVRK,≤ 0.25
9,TQMH,9.69
10,IKMM,≤ 0.25
11,WGHD,≤ 0.25
12,SQFI,≤ 0.25
13,RPFT,≤ 0.25
14,SAML,16.5
15,SLML,7.15
16,SIML,6.65
17,SSML,23.6
18,IIML,≤ 0.25
19,SCML,11.2
20,SPML,≤ 0.25
21,SRML,4.3
22,SAKL,≤ 0.25
23,HYKH,≤ 0.25
24,GCEP,≤ 0.25
25,RQGY,≤ 0.25
26,IQNM,≤ 0.25

row,Variant,enrichment ratio
1,QSWN,21.4
2,QGWN,16.6
3,FVWN,≤ 0.25
4,QTWI,3.53
5,QTWN,16.8
6,FTWN,≤ 0.25
7,QQRM,≤ 0.25
8,FFWN,≤ 0.25
9,QSQN,≤ 0.25
10,QLWN,≤ 0.25
11,QQNM,16.3
12,QVFE,≤ 0.25
13,EYFQ,≤ 0.25
14,FTGV,≤ 0.25
15,FFRA,≤ 0.25
16,LYHH,≤ 0.25
17,EIFG,≤ 0.25
18,KAWN,≤ 0.25
19,MAWI,8.24
20,MAWN,23.5
21,FCWL,≤ 0.25
22,QRWL,≤ 0.25
23,QSWL,11.6
24,QQWN,13.8
25,FPWN,≤ 0.25
26,QPWL,≤ 0.25

row,Variant,enrichment ratio
1,TPWN,≤ 0.25
2,NAWN,≤ 0.25
3,MAWL,12
4,YELN,2.61
5,KINA,≤ 0.25
6,IDLY,≤ 0.25
7,SGPA,≤ 0.25
8,TVIM,≤ 0.25
9,ALLC,1.19
10,SWSV,≤ 0.25
11,LKFM,≤ 0.25
12,FEFH,≤ 0.25
13,QRWN,≤ 0.25
14,QQNL,14.9
15,QQWL,11.7
16,QQRL,≤ 0.25
17,QIWN,27.2
18,QRYN,≤ 0.25
19,QPWN,≤ 0.25
20,QQQL,≤ 0.25
21,QQEL,≤ 0.25
22,QVWL,1.05
23,QIYN,20.5
24,QEYN,≤ 0.25
25,LCAS,≤ 0.25
26,AWQV,≤ 0.25

row,Variant,enrichment ratio
1,QRPC,≤ 0.25
2,IARV,≤ 0.25
3,HCSE,≤ 0.25
4,YKNC,≤ 0.25
5,HYGG,≤ 0.25
6,ESAV,2.02
7,LFIM,≤ 0.25
8,WQAC,≤ 0.25
9,MMIC,≤ 0.25
10,TQCV,10.8
11,TQCG,14.9
12,TQCE,87.9
13,TQIE,≤ 0.25
14,TQCS,15.1
15,TQAI,3.21
16,TQCP,≤ 0.25
17,FQCG,1.7
18,DWCG,≤ 0.25
19,TQCA,17.6
20,TQNE,≤ 0.25
21,TQPI,≤ 0.25
22,HAWL,≤ 0.25
23,SAVY,1.85
24,QKIT,≤ 0.25
25,GSFP,≤ 0.25
26,DITR,≤ 0.25

row,Variant,enrichment ratio
1,PWHF,≤ 0.25
2,MSDL,≤ 0.25
3,NNLP,≤ 0.25
4,RETI,≤ 0.25
5,HCYR,≤ 0.25
6,RHMQ,≤ 0.25
7,WQYV,≤ 0.25
8,RTWF,≤ 0.25
9,TQCI,16
10,TQCL,12.5
11,TQQP,≤ 0.25
12,SQYS,≤ 0.25
13,FQCQ,≤ 0.25
14,TQEL,≤ 0.25
15,TQRL,≤ 0.25
16,TQCK,1.24
17,TQCQ,27.8
18,TQTH,6.85
19,TQYS,12.5
20,TQYK,≤ 0.25
21,WRPN,≤ 0.25
22,GCIS,2.07
23,PPWA,≤ 0.25
